# FLuc inh: inhibitors of firefly (Photinus pyralis) luciferase; AID 1347043; P08659; 76,000 tested, 2.5% active; Potency, µM (doses to about 115 µM), most hits filed as inhibitors; purified P. pyralis luciferase, luminescence, biochemical; note: nearly all actives have a fitted effect of over 65% in size
# Target sequence (P08659 whole entry, looked up): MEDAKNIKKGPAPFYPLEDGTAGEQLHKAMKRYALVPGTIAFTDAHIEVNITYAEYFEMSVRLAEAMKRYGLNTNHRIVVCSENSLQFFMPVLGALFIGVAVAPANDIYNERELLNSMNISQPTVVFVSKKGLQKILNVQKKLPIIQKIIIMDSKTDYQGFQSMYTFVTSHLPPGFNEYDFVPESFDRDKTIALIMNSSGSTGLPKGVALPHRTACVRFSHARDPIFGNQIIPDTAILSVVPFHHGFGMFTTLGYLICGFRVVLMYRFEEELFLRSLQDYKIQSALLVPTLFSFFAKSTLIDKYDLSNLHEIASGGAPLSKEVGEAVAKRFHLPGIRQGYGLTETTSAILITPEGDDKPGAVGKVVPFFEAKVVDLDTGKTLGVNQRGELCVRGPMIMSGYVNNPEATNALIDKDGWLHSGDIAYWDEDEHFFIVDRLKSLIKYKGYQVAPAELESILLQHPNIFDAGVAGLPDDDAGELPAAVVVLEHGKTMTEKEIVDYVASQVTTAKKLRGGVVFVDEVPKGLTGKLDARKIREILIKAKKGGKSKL
#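 Inhibitors were tested against purified firefly luciferase in a biochemical, low-substrate format (both substrates at 10uM) and luminescence measured with a CCD imager.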
# HEK cytotox: kills HEK 293 cells; Potency, µM (highest dose often 115 µM), inactives show at the top dose activity change, negative = cytotoxicity, usual class: inhibitors; AID 1345083; HEK 293 viability, ATP luminescence (CellTiter-Glo), 48-72 h; 94,000 tested, 6.6% active; note: nearly all actives have a fitted effect of over 60% in size
#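 CellTiter-Glo luminescence (cellular ATP) was read after 48 or 72 hr of compound exposure at 37 degree Celsius. Cells were HEK 293 plated at 250 cells/well.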
# NPR1 antag: antagonists of human natriuretic peptide receptor Npr1 | 76,000 tested, 1.6% active | Potency, µM (series often up to 46.3 µM), for the others: top-dose activity change, negative = inhibition, hits mostly inhibitors | AID 1347048 | HEK293 hNpr1 GloSensor cGMP, ANP-stimulated luminescence; calls by dose curve; note: nearly all actives have a fitted effect of over 60% in size
#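 Compound pre-incubated 30 min at room temperature on GloSensor-loaded HEK293 cells stably carrying hNpr1 and the pGS-40F cGMP biosensor. Stimulation uses hNppA at 0.1 nM final; luminescence is taken at baseline and 20 min post-agonist.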
# NIH3T3 tox: NIH 3T3 cell cytotoxicity | NIH 3T3 viability, CellTiter-Glo ATP luminescence, 48-72 h | Potency, µM (top dose mostly 96.7 µM), for the others: at the top dose activity change, negative = cytotoxicity, actives largely listed as inhibitors | 94,000 tested, 4.3% active; note: nearly all actives have a fitted effect of over 55% in size
#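 Mouse fibroblast NIH 3T3 cells, 400 per well, received compound via pintool and were incubated for 48 or 72 hr prior to CellTiter-Glo ATP luminescence measurement.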
# GPT2 inh: inhibitors of human GPT2 alanine aminotransferase | Q8TD30 | Recombinant GPT2, coupled pyruvate oxidase/HRP Amplex Red fluorescence | Potency, µM (top dose mostly 57.7 µM), for the others: at the highest dose activity change, negative = inhibition, usual class: inhibitors | 100,000 tested, 0.25% active | AID 1671188; note: nearly all actives have a fitted effect of over 60% in size
#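 GPT2 10ng/uL, a-KG 250uM, L-Ala 2mM, HEPES pH7.5 + 0.0001% Tween; 30 min RT. Then Amplex mix (PO/HRP/ThPP), 30 min RT dark, fluorescence. AOA 50uM used as positive control.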
# An asterisk follows results filed as active; i = inactive; ? = inconclusive; · = no result shown; ! = a repeat was not active; [ ] = another dose, or the depositor's remark. This is a sample that favours compounds with a hit; in the whole collection about 10% have one here. Unless noted, calls come from the whole dose curve; as a rule, active = well fitted curve in the direction sought with a large enough effect; inconclusive = small, poorly fitted or top-dose-only effect, or another doubt; inactive = no such curve, though single readings can be large; an effect the other way counts as inactive or inconclusive. % is set by controls: 0 for no effect and ±100 for the full control effect; potency is the fitted concentration of half-maximal effect.
SMILES,FLuc inh,HEK cytotox,NPR1 antag,NIH3T3 tox,GPT2 inh
OCC1CN(c2ncccn2)CC12CCN(Cc1c[nH]c3ccccc13)CC2 (stereo not drawn),i,-5%,1%,-11%,?
CN(CC(O)COc1cccc(CNCCc2ccc(F)cc2)c1)C1CCCCC1 (stereo not drawn),i,18µM*,-9%,?,?
CCNC(=O)C1C(c2cccc(NC(=O)Cc3ccccc3)c2)OC(=O)N1Cc1ccc(C)cc1 (stereo not drawn),i,?,-9%,-28%,0%
NCc1ccccc1-c1ccccn1,·,0%[230 µM],·,i,-19%[88.5 µM]
CNC(=O)[C@H]1CN(C(=O)OCC(C)C)[C@]2(C)C(=O)N(CCOC)c3ccccc3[C@H]12,·,?,·,-21%[46.1 µM],i
O=C(NC1CCN(c2cc(-c3ccc(F)cc3)[nH]n2)C1)c1cccc(OC(F)(F)F)c1 (stereo not drawn),i,40µM*,-12%,?,-14%
O=C(C1CC1)N1CCCC(Cc2noc(-c3ccccc3)n2)C1 (stereo not drawn),?,?,4%,?,i
CC1=C[C@@H](CN2CCN(c3ccccn3)CC2)[C@H](C(C)C)C[C@H]1Cc1nnc(-c2ccc([N+](=O)[O-])cc2)o1,i,?,2%,?,-2%
CCc1ccc(CNC(=O)CCC2CCCN(S(=O)(=O)c3ccccc3C)C2)cc1 (stereo not drawn),i,40µM*,-26%,?,-2%
CCNC(=O)N1CCC(c2noc(-c3ccccc3)n2)C1 (stereo not drawn),i,-2%,7%,-10%,3%
CCOc1ccc(NC(=O)Cn2c(N3CCc4ccccc4C3)nc(C)cc2=O)cc1,i,40µM*,-12%,32µM*,i
COc1ccccc1Nc1ccnc(N2CCCC(C(=O)NC3CCCC3)C2)n1 (stereo not drawn),·,?,·,35µM*,i
NCc1cccc(-c2ccc(OC(F)(F)F)cc2)c1,·,40µM*,·,32µM*,-4%[88.5 µM]
CC1(C)[C@H](Cc2cc(CC3CCCCC3)on2)C[C@@H]1NS(C)(=O)=O,i,71µM*,1%[70.6 µM],?,?
COc1ccccc1N1CCN(C(=O)Cn2c(C)cc3nc4n(c(=O)c32)CCCCC4)CC1,i,?,-2%,28µM*,0%
COc1ccc(CN2CCC3(Cc4ccccc4CNC3=O)C2)c(OC)n1 (stereo not drawn),·,-31%,·,-9%,i
O=[N+]([O-])c1cccc(-c2noc([C@@H]3Cc4nc[nH]c4CN3)n2)c1,45µM*!,?,2%[70.6 µM],-28%[174 µM],1%[88.5 µM]
Cc1ccccc1C(=O)N1CCC2(CC1)CCN(CCc1ccccc1)c1ccccc1O2,i,28µM*,2%,?,5%
COCCNC(=O)CCCN1C(=O)COc2ccc(C(=O)COc3ccc(C(C)(C)C)cc3)cc21,14µM*,?,-16%,?,i
O=C(c1ccccc1)N1CCc2nc(-c3ccccc3)nc(-c3ccc(Cl)cc3)c2C1,i,?,0%,?,-3%
Cn1cc(CC(=O)N2CCCc3ncc(C(=O)NCc4cccc(F)c4)cc32)c2ccccc21,i,?,-15%,?,?
COc1ccc(Nc2ccnc(N3CCN(C(=O)c4ccc(OC)cc4)CC3)n2)cc1,·,25µM*,·,25µM*,-6%
Cc1ccccc1-c1nc(-c2c(C)noc2C)cc2cc(CN(C)C)oc12,i,?,4%[70.6 µM],28µM*,?
CCOC(=O)[C@H]1C[C@]2(CCCCN(C)C2=O)N(C(=O)Cc2ccc(F)cc2)[C@H]1c1ccco1,·,-14%,·,?,·
COc1ccc(C(=O)NC2CCN(c3cc(-c4ccc(OC)cc4)[nH]n3)C2)cc1 (stereo not drawn),i,-30%,-12%,-25%,-24%
SMILES,FLuc inh,HEK cytotox,NPR1 antag,NIH3T3 tox,GPT2 inh
COc1ccc(CNC(=O)N2CCCC(CN3CCCC3)CC2)cc1 (stereo not drawn),i,?,3%,-21%,i
CCN(C(=O)CCC(=O)N1CCc2nc3cc(-c4ccc(OC)cc4)[nH]n3c(=O)c2C1)c1ccccc1,16µM*,?,-2%,?,0%
COc1ccc(CN2C(=O)COC[C@H]2C(=O)NCc2cc(F)ccc2F)c(OC)c1,·,-23%,·,-26%,i
CCc1cccc(NC(=O)C2CCc3ncc(-c4ccsc4)n3C2)c1 (stereo not drawn),i,45µM*,-4%,?,i
COCCN1Cc2nc(Nc3ccccc3F)ccc2OCC1=O,i,?,2%[70.6 µM],-16%[138 µM],-5%[88.5 µM]
O=C(NCc1cccs1)C1CCN(c2nccc(Nc3ccccc3Cl)n2)CC1,·,45µM*,·,?,-16%
COc1ccc(-c2ccnc(N[C@H]3CO[C@H]4[C@@H]3OC[C@@H]4NS(=O)(=O)c3ccc4ccccc4c3)n2)cc1,i,22µM*,?,?,3%
CCn1nc(-c2ccc3c(c2)OCO3)nc1N(C)C,?,-4%,10%,0%,4%
Cc1nn2c(c1-c1ccccc1-c1ccccc1)N(Cc1ccc(OCC(=O)O)cc1)CCC2,i,?,-25%,?,0%
O=C1NCCCc2[nH]c(-c3csc(-c4ccccc4)n3)nc21,25µM*,?,-4%,?,-12%
Cc1ccc(-c2cccc(CN3CCCC(NC(=O)Cc4ccccn4)C3)c2)cc1Cl (stereo not drawn),·,-20%,·,25µM*,i
Cc1cccc(CC(=O)N2CCC3(CCC(=O)N(CC4CC4)CC3)CC2)c1,·,-24%,·,?,-19%
O=C(NCc1ccc(F)c(F)c1)c1ccc2nnc(Cc3ccc(Cl)cc3)n2c1,·,?,·,35µM*,i
CC(C)c1nc2c(c(-c3ccc(Cl)cc3)n1)CN(C(=O)C(C)(C)C)CC2,·,40µM*,·,?,i
Cc1nc2c(OCC(=O)c3ccccc3)cccn2c(=O)c1-c1cc(C)n(-c2ccccc2)n1,40µM*,?,-12%,-26%,i
CCOc1ccccc1C(=O)NC1CCN(c2cnn(CC)c(=O)c2)CC1,i,-26%,-21%,?,i
CCN1C[C@H]2CN(C)c3ccccc3[C@@H]2N(C(=O)OCC(C)C)CCC1=O,·,?,·,?,i
COc1ccc(CN2CCc3nc(C(=O)NCc4cccc(F)c4)oc3CC2)cc1OC,i,?,-12%,?,-10%
COc1ccc(-c2ccc3ncc(Nc4ccc(OC)c(OC)c4)n3n2)cn1,?,?,-15%[70.6 µM],?,-14%[88.5 µM]
COc1ccc(N2CCN(c3nc(C(=O)NCc4ccccc4C)cs3)CC2)cc1,i,28µM*,-28%,?,?

# Screening data deposited in PubChem BioAssay by National Center for Advancing Translational Sciences (NCATS).
